Screening results from PubChem.
NPC1 promoter act: activates the NPC1 promoter; Huh7 NPC1 promoter luciferase reporter, 24 h; Potency, µM (titrated, usually from 9.22 µM), usual class: activators; 320,000 tested, 2.4% active; note: nearly all actives have a fitted effect of over 60% in size
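Luminescence from an NPC1 promoter-driven luciferase reporter in stably transfected Huh7 cells was measured after 24 h compound treatment at 37 °C, followed by 10 min ambient incubation with luciferase detection reagent.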
ELG1 DNA repair: inhibitors of ELG1-dependent DNA repair in HEK293T cells. HEK293T ELG1-luciferase reporter, luminescence, 16 h; DNA damage induced by 5-fluorouridine. 330,000 tested, 2.3% active. Potency, µM (series often up to 46.1 µM), actives largely listed as inhibitors; note: nearly all actives have a fitted effect of over 55% in size
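Reporter activity after DNA damage by 5-fluorouridine is monitored. Compound-treated cells incubate 16 hr at 37 °C, then ONE-Glo is added for 30 min before luminescence reading.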
Rab9 prom act: activates the Rab9 promoter; Huh7 Rab9 promoter-luciferase reporter, luminescence, 24 h; Potency, µM (highest dose often 9.22 µM), usual class: activators; 320,000 tested, 2.8% active; AID 485297; note: nearly all actives have a fitted effect of over 60% in size
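Stable Rab9-luc Huh7, 1500 cells/well, 2 h settle; cmpd in DMSO, 24 h, 37 °C/5% CO2; luciferase reagent 10 min RT; luminescence.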
SMN2 splice enh: SMN2 splice variant enhancement | HEK293 SMN2-luciferase splicing reporter, luminescence, 30-36 h | Potency, µM (highest dose often 46.1 µM), usual class: activators | 210,000 tested, 2.8% active | AID 1458; note: nearly all actives have a fitted effect of over 55% in size
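qHTS luciferase splicing reporter: luminescence rises when SMN2 exon 7 is included in transfected HEK293 cells. Compound exposure lasted 30-36 h at 37C, with 4.5 mM final sodium butyrate as control, followed by a ONE-Glo read.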
ELG1 genotoxic: induces genotoxicity in HEK293T cells with luciferase-tagged ELG1; HEK293T ELG1-luciferase reporter, luminescence, 16 h; Potency, µM (series often up to 46 µM), usual class: activators; 330,000 tested, 1.3% active; AID 504466; note: nearly all actives have a fitted effect of over 60% in size
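Cells (2,000/well) expressing the ELG1-luciferase fusion are dosed by pin tool and kept 16 hr at 37 °C, 5% CO2. Signal comes from ONE-Glo luciferase reagent after 30 min at room temperature.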
FLuc counter: firefly luciferase modulation, counter-screen for miR-21 project. P08659. 360,000 tested, 6.9% active. Potency, µM (series often up to 57.5 µM), actives largely listed as inhibitors. purified FLuc, Km substrates, luminescence inhibition. AID 588342; note: nearly all actives have a fitted effect of over 55% in size
Target sequence (P08659 whole entry, looked up): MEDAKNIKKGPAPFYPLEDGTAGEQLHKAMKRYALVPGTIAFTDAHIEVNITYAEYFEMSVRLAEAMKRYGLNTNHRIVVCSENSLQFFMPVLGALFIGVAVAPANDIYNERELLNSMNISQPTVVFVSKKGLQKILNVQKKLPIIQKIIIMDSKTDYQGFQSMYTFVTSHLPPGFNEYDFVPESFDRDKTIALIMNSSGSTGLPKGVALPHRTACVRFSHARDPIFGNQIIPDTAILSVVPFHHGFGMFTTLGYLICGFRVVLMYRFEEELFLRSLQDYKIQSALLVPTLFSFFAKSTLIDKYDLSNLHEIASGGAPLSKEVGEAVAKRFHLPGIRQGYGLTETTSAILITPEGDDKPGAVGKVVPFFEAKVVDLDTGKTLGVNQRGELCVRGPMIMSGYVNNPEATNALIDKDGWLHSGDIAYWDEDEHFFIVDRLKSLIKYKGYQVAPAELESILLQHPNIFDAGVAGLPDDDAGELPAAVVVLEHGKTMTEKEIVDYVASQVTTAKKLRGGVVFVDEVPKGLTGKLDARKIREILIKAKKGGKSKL
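Purified P. pyralis luciferase (10nM final) with 10uM D-luciferin and 10uM ATP (Km levels) in 50mM Tris acetate pH 7.5, 10mM Mg acetate, 0.01% Tween-20, 0.05% BSA; qHTS 6-point titration, ~60 µM downward; luminescence read.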
Of the large screens only hits and unclear results are named; the others gave an inactive call. Compounds with a hit are over-represented: about 9.2% of the library has one in this group of screens. Calls come from the whole dose curve; as a rule, active = well fitted curve in the direction sought with a large enough effect; inconclusive = small, poorly fitted or top-dose-only effect, or another doubt; inactive = no such curve, though single readings can be large; an effect the other way counts as inactive or inconclusive.

O=C(N/N=C/c1cccc(OCc2ccccc2)c1)c1cccs1	ELG1 DNA repair inconclusive, FLuc counter 13.5µM
Cc1ccc2nc(-c3ccccc3)cn2c1	NPC1 promoter act 0.112µM, ELG1 DNA repair inconclusive, Rab9 prom act inconclusive, SMN2 splice enh 0.501µM, ELG1 genotoxic inconclusive, FLuc counter 0.12µM
Cc1ccc(O)c(NC(=O)c2cccc(S(=O)(=O)N3CCCCC3)c2)c1	SMN2 splice enh 4.5µM
CCCc1nnc(N2C(=O)c3oc4ccc(F)cc4c(=O)c3C2c2ccc(C(=O)OC)cc2)s1 (stereo unspecified)	none (no result: NPC1 promoter act, ELG1 DNA repair, Rab9 prom act, ELG1 genotoxic)
CNCCc1cnc(CCC(c2ccccc2)c2ccccc2)[nH]1	none (no result: ELG1 DNA repair, SMN2 splice enh, ELG1 genotoxic, FLuc counter)
NC(=O)N/N=C/c1ccc2cccc(OCc3ccccc3)c2n1	FLuc counter 19µM (no result: SMN2 splice enh)
N#CCNC(=O)C1CC(=O)N(CCc2ccc(F)cc2)C1 (stereo unspecified)	none (no result: SMN2 splice enh)
COc1cccc(N2CCN(C(=O)C3CCN(S(=O)(=O)c4cn(C)cn4)CC3)CC2)c1	none (no result: NPC1 promoter act, ELG1 DNA repair, Rab9 prom act, SMN2 splice enh, ELG1 genotoxic)
Cc1ccc(-n2cc(-c3ccccc3)c3c(NC4CCCC4)ncnc32)cc1	none (no result: NPC1 promoter act, ELG1 DNA repair, Rab9 prom act, SMN2 splice enh, ELG1 genotoxic)
O=C(Nc1ncc([N+](=O)[O-])s1)c1ccccc1Br	NPC1 promoter act 3.5µM, Rab9 prom act inconclusive, FLuc counter inconclusive (no result: SMN2 splice enh)
O=S1(=O)CCOCCCN1Cc1cccc(C(F)(F)F)c1	none (no result: SMN2 splice enh)
COc1ccc(NC(=O)Nc2ccccc2SC)cc1	NPC1 promoter act inconclusive, ELG1 DNA repair inconclusive, Rab9 prom act inconclusive, SMN2 splice enh 13µM, ELG1 genotoxic inconclusive, FLuc counter 11µM
Nc1ccc2nc3c(=O)n(C4CCCCC4)c(=O)[nH]c3nc2c1	NPC1 promoter act inconclusive, ELG1 DNA repair inconclusive, Rab9 prom act inconclusive, ELG1 genotoxic inconclusive, FLuc counter 12µM (no result: SMN2 splice enh)
CCc1cccc(CC)c1N(COC)C(=O)Cn1nnc2ccccc21	none
Cc1ccc(-c2cc(C(=O)NC3CCCCC3)no2)cc1	NPC1 promoter act 2.5µM, ELG1 DNA repair inconclusive, Rab9 prom act 3.5µM, FLuc counter inconclusive (no result: SMN2 splice enh)
Cc1ccccc1OCC(=O)OCC(=O)NCc1ccccc1Cl	none (no result: NPC1 promoter act, Rab9 prom act, SMN2 splice enh, FLuc counter)
CC(C)C(=O)Nc1cccc(C(=O)Nc2nnc(C(C)(C)C)s2)c1	FLuc counter 13µM
Cc1cc(NCCCN2CCOCC2)n2ncc(-c3ccccc3)c2n1	NPC1 promoter act 1µM, ELG1 DNA repair inconclusive, Rab9 prom act 0.71µM, SMN2 splice enh 16µM, ELG1 genotoxic 9.2µM, FLuc counter 7.6µM
Cc1cccc(-c2cc(NC(=O)C(C)(C)C)n(-c3ccccc3)n2)c1	FLuc counter 21µM (no result: NPC1 promoter act, ELG1 DNA repair, Rab9 prom act, SMN2 splice enh, ELG1 genotoxic)
Cc1[nH]c2ccccc2c1/C=N\NC(=O)CNc1ccc2c(c1)OCO2	FLuc counter 11µM
CSc1ccccc1NC(=O)Nc1ccc(Cl)cc1	NPC1 promoter act inconclusive, ELG1 DNA repair inconclusive, Rab9 prom act inconclusive, ELG1 genotoxic inconclusive, FLuc counter 11µM
CCOC(=O)c1sc(=NC(=O)c2cc(OC)c(OC)c(OC)c2)n(C)c1C	none
Cc1cc(-c2ccccc2)nc(N2CCC(C(=O)NCc3ccccc3Cl)CC2)n1	ELG1 DNA repair inconclusive, SMN2 splice enh 28.2µM, ELG1 genotoxic inconclusive
O=C(CSc1nc(-c2ccccc2)ns1)NCC1CCCO1 (stereo unspecified)	NPC1 promoter act inconclusive, ELG1 DNA repair inconclusive, ELG1 genotoxic inconclusive, FLuc counter inconclusive (no result: SMN2 splice enh)
COc1ccccc1CCN1COc2c(cc3c(C)c(C)c(=O)oc3c2C)C1	none (no result: NPC1 promoter act, ELG1 DNA repair, Rab9 prom act, ELG1 genotoxic)
CC(=O)OCC(=O)Nc1ccc(N=Nc2ccccc2)cc1	NPC1 promoter act 2.8µM, ELG1 DNA repair inconclusive, Rab9 prom act 2.8µM, SMN2 splice enh 6.3µM, ELG1 genotoxic 23µM, FLuc counter 12µM
CCOC(=O)c1ccc2ncc3c(-c4ccccc4)nn(-c4ccc(F)c(Cl)c4)c3c2c1	none (no result: NPC1 promoter act, ELG1 DNA repair, Rab9 prom act, ELG1 genotoxic)
NC(N)=N/N=C\c1ccc(O)c(C(=O)O)c1	none (no result: NPC1 promoter act, ELG1 DNA repair, Rab9 prom act, ELG1 genotoxic, FLuc counter)
COc1cccc(Nc2cc(C)nc3nc(-c4ccc(Cl)cc4)nn23)c1	none (no result: NPC1 promoter act, ELG1 DNA repair, Rab9 prom act, ELG1 genotoxic)
Cc1nc(-c2ccc(Cl)cc2)sc1C1(C)CC(c2cccnc2)=NO1 (stereo unspecified)	NPC1 promoter act inconclusive, ELG1 DNA repair inconclusive, Rab9 prom act inconclusive, ELG1 genotoxic inconclusive, FLuc counter 17µM (no result: SMN2 splice enh)
CCN(C(=O)CC(C)C)c1nnc(Cn2nnc3ccccc32)s1	ELG1 DNA repair 8.2µM
O=C(CN1CCN(c2ccccn2)CC1)Nc1ccc2ccccc2c1	ELG1 DNA repair inconclusive, ELG1 genotoxic inconclusive, FLuc counter 17µM
COCCCN=Cc1c(C)[nH]n(-c2ccc(Br)c(C)c2)c1=O	NPC1 promoter act 1.41µM, ELG1 DNA repair inconclusive, Rab9 prom act 0.501µM, SMN2 splice enh 2.82µM, ELG1 genotoxic inconclusive, FLuc counter 1.35µM
Cc1[nH]c2ccccc2c1C(=O)COc1ccccc1F	ELG1 DNA repair inconclusive, FLuc counter 21µM (no result: SMN2 splice enh)
CCOC(=O)c1[nH]c2ccc(OC)cc2c1NC(=O)CN1CCc2ccccc2C1	ELG1 DNA repair 16µM
Cc1cc2[nH]c(=O)c(=O)[nH]c2cc1S(=O)(=O)N1CCC(C)CC1	none (no result: SMN2 splice enh)
CCCc1cc(NCc2ccccn2)n2nc(C)c(-c3ccccc3)c2n1	ELG1 DNA repair 21µM (no result: SMN2 splice enh)
